Measurements published in PubChem BioAssay.
Where “and” joins values, the source holds several entries; their conditions need not be identical. Equal values may be shown once. Calls of active or inactive are those of the source.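 How the source made its calls, unless noted: active means thallium flux through the channel raised or lowered by more than 3 SD from vehicle-only wells, actives on both sides; inactive means the rest.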

Experiments:
[1] = P. berghei load reduction in hepatocytes – cell-based, HepG2, luciferase luminescence, HepG2 viability, primary screen (AID 624349; in the data active means parasite load remaining mostly below about 12%, no sharp cut-off; inactive means mostly above about 10%;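 further: 100% = mean of DMSO negative control wells on the same plate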); settings: P. berghei liver stage in HepG2, luciferase luminescence, concentration not given here; parasite load remaining: stronger effect = lower value; viability: measured here: HepG2 viability without parasites
[2] = signal quenchers or enhancers, Cy5 substrate/SSB – biochemical, NIH Clinical Collection, E. coli SSB, artefact control for HCV NS3 helicase inhibitor project (AID 743268; call rule not given here); settings: Cy5-oligo bound E. coli SSB, fluorescence interference
[3] = test system: Hepatitis C virus NS3 helicase; test: blockers of NS3h binding to DNA – biochemical, fluorescence polarization, NIH Clinical Collection, primary screen (AID 743270; call rule not given here); settings: NS3 helicase binding to Cy5-dT15 DNA, stronger effect = higher value, concentration not given here
[4] = biological target: Single-stranded DNA-binding protein (Escherichia coli (strain K12)) (UniProt P0AGE0); test: SSB-ssDNA binding inhibitors – biochemical, fluorescence polarization, NIH Clinical Collection, counter-screen for HCV NS3 helicase inhibitor project (AID 743271; in the data active means inhibition above about 28%); settings: E. coli SSB-DNA binding, stronger effect = higher value, concentration not given here
[5] = compounds distorting NS3 helicase fluorescence signal – biochemical, NIH Clinical Collection, artefact control for HCV NS3 helicase inhibitor project (AID 743272; call rule not given here;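 further: HCV NS3 helicase with a Cy5 labelled single stranded DNA probe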); settings: fluorescence interference counterscreen, HCV NS3 helicase assay; stronger effect = lower value
[6] = modulation of C. elegans fzo-1 (AID 1259413; call rule not given here;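 further: fzo-1 mutant C. elegans worms in liquid wells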); settings: C. elegans fzo-1 modulator screen, mean read-out; stronger effect = higher value
[7] = viability loss with induced miR-34 in A549 – imaging, A549 dox-inducible miR-34, nuclei and caspase counts, primary screen (AID 1347080;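 active means compounds whose cell count with miR-34 switched on is under 0.7 times the count with it off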); settings: A549 miR-34 inducible, Hoechst nuclei count, 48 h
[8] = test system: F380Y; test: BK channel mutant inhibitors and activators – cell-based, U2OS BacMam, thallium flux, beta subunits, selectivity assay, profiling panel (AID 1259406); settings: U2OS BacMam BK variants, at 30 µM;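 further: initial slope of Thallos dye fluorescence rise after thallium is added; log ratio against the mean of 0.3% DMSO vehicle wells on the same plate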
[9] = test system: F380Y/beta1; test: as above; settings: U2OS BacMam BK variants, at 30 µM
[10] = test system: F380Y/beta2Delta; test: as above; settings: U2OS BacMam BK variants, at 30 µM
[11] = test system: F380Y/beta4; test: as above; settings: U2OS BacMam BK variants, at 30 µM
[12] = biological target: Calcium-activated potassium channel subunit alpha-1 (Homo sapiens) + Leucine-rich repeat-containing protein 26 (Homo sapiens) (UniProt Q12791+Q2I0M4); test: as above; settings: U2OS BacMam BK variants, F380Y/Slo1WT/gamma1, at 30 µM
[13] = test system: R275C; test: as above; settings: U2OS BacMam BK variants, at 30 µM
[14] = test system: R275C/beta1; test: as above; settings: U2OS BacMam BK variants, at 30 µM
[15] = test system: R275C/beta2Delta; test: as above; settings: U2OS BacMam BK variants, at 30 µM
[16] = test system: R275C/beta4; test: as above; settings: U2OS BacMam BK variants, at 30 µM
[17] = test system: R275C/Slo1WT/beta2; test: as above; settings: U2OS BacMam BK variants, at 30 µM
[18] = MELAS cybrid and Rieske KO viability enhancers – cell-based, MELAS cybrids, Rieske KO mouse fibroblasts, CellTiter-Glo, primary screen (AID 1508586;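 active means mean z-score across replicates of 1.96 or higher in either the MELAS or the Rieske mutant cell line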;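 further: z relative to plate mean and SD of compound and empty wells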); settings: low glucose
[19] = stronger effect = lower value, cell number ratio, induced over uninduced
[20] = measured here: relative caspase fold change +Dox/-Dox
[21] = measured here: total cells with miR-34 induction, stronger effect = lower value
[22] = measured here: total cells without miR-34 induction
[23] = MELAS cybrid survival, CellTiter-Glo 48 h, stronger effect = higher value
[24] = Rieske KO mouse fibroblast survival, CellTiter-Glo 72 h

Calcium-activated potassium channel subunit alpha-1 (Homo sapiens) + Leucine-rich repeat-containing protein 26 (Homo sapiens), sequence (Q2I0M4 whole entry, looked up, one chain of several): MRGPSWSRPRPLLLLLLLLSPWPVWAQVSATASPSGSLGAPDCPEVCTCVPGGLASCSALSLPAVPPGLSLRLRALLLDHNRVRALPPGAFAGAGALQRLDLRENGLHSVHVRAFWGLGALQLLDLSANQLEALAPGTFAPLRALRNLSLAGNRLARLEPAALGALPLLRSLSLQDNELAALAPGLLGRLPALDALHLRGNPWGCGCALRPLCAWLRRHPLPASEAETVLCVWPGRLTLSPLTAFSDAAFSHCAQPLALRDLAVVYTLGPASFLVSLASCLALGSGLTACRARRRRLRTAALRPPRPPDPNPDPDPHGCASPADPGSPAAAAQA

CC(=O)C1(O)CCC2C3CC(C)C4=CC(=O)C=CC4(C)C3(F)C(O)CC21C (stereo not given)
2.07: fold change [7, 20]
7970: cell count [7, 21]
8610: cell count [7, 22]
inactive: parasite load remaining [1] 94.8% | fluorescence ratio [2] 1.07 | inhibition [3] -0.45% | inhibition [4] -0.48% | fluorescence ratio [5] 1 | mean signal [6] 265 | fold change [7, 19] 0.925 | log fold change Tl+ flux [8] -0.0303 | log fold change Tl+ flux [9] 0.0429 | log fold change Tl+ flux [10] -0.0137 | log fold change Tl+ flux [11] -0.0225 | log fold change Tl+ flux [12] -0.014 | log fold change Tl+ flux [13] -0.0154 | log fold change Tl+ flux [14] 0.00875 | log fold change Tl+ flux [15] -0.0161 | log fold change Tl+ flux [16] 0.055 | log fold change Tl+ flux [17] 0.00372
93.8%: viability [1]

CC1CNc2c(cccc2S(=O)(=O)N[C@@H](CCCN=C(N)N)C(=O)N2CC[C@@H](C)C[C@@H]2C(=O)O)C1 (stereo not given in full)
1.15: fold change [7, 20]
75.9% and 68%: viability [1]
-0.277 and -0.497: z-score [18, 24]
11700: cell count [7, 22]
10400: cell count [7, 21]
inactive: parasite load remaining [1] 91.7% and 25.6% | fluorescence ratio [2] 1.01 | inhibition [3] -2.77% | inhibition [4] -0.1% | fluorescence ratio [5] 0.96 | mean signal [6] 269 | fold change [7, 19] 0.891 | z-score [18, 23] -0.605 and 0.47 | log fold change Tl+ flux [8] -0.00418 | log fold change Tl+ flux [9] 0.00744 | log fold change Tl+ flux [10] 0.0133 | log fold change Tl+ flux [11] 0.00267 | log fold change Tl+ flux [12] -0.0355 | log fold change Tl+ flux [13] -0.0227 | log fold change Tl+ flux [14] -0.0183 | log fold change Tl+ flux [15] -0.0418 | log fold change Tl+ flux [16] -0.0138 | log fold change Tl+ flux [17] 0.0382

O=C1c2c(O)cc(O)cc2O[C@H](c2ccc(O)c(O)c2)[C@H]1O
inactive: parasite load remaining [1] 112% | fluorescence ratio [2] 0.99 | inhibition [3] 1.19% | inhibition [4] -1.64% | fluorescence ratio [5] 0.99 | mean signal [6] 241 | log fold change Tl+ flux [8] 0.0483 | log fold change Tl+ flux [9] -0.0233 | log fold change Tl+ flux [10] 0.00163 | log fold change Tl+ flux [11] 0.00589 | log fold change Tl+ flux [12] 0.0266 | log fold change Tl+ flux [13] -0.0716 | log fold change Tl+ flux [14] -0.00477 | log fold change Tl+ flux [15] 0.0423 | log fold change Tl+ flux [16] 0.0387 | log fold change Tl+ flux [17] -0.0121
91%: viability [1]

CN1[C@@H]2CC[C@H]1CC(OC(=O)C(CO)c1ccccc1)C2 (stereo not given in full)
11100 and 8790 and 10800: cell count [7, 22]
0.502 and 0.307: z-score [18, 24]
2.84 and 0.579 and 1.47: fold change [7, 20]
87.1% and 116%: viability [1]
10500 and 7790 and 9390: cell count [7, 21]
inactive: parasite load remaining [1] 41.5% and 46.2% | mean signal [6] 274 | fold change [7, 19] 0.947 and 0.887 and 0.871 | z-score [18, 23] -0.283 and 0.13 | log fold change Tl+ flux [8] 0.0269 | log fold change Tl+ flux [9] -0.0245 | log fold change Tl+ flux [10] 0.00535 | log fold change Tl+ flux [11] 0.0216 | log fold change Tl+ flux [12] 0.00679 | log fold change Tl+ flux [13] -0.0152 | log fold change Tl+ flux [14] -0.00104 | log fold change Tl+ flux [15] 0.0208 | log fold change Tl+ flux [16] -0.00928 | log fold change Tl+ flux [17] 0.0472

Nc1ccn([C@@H]2CS[C@H](CO)O2)c(=O)n1
1.73: fold change [7, 20]
10700: cell count [7, 21]
11100: cell count [7, 22]
inactive: parasite load remaining [1] 60.8% and 120% | mean signal [6] 246 | fold change [7, 19] 0.962 | z-score [18, 23] -0.0861 | log fold change Tl+ flux [8] 0.00141 and 0.0147 | log fold change Tl+ flux [9] -0.0646 and -0.0414 | log fold change Tl+ flux [10] -0.00742 and 0.0531 | log fold change Tl+ flux [11] -0.0496 and -0.00739 | log fold change Tl+ flux [12] 0.0127 and 0.0118 | log fold change Tl+ flux [13] -0.0937 and 0.0141 | log fold change Tl+ flux [14] -0.00105 and 0.0176 | log fold change Tl+ flux [15] 0.0208 and -0.0112 | log fold change Tl+ flux [16] 0.00653 and -0.00304 | log fold change Tl+ flux [17] 0.00916 and -0.0234
0.0484: z-score [18, 24]
121% and 70.7%: viability [1]

COc1ccnc(CS(=O)c2nc3cc(OC(F)F)ccc3[nH]2)c1OC (stereo not given)
75.5%: viability [1]
1.32: fold change [7, 20]
inactive: parasite load remaining [1] 94.6% | fluorescence ratio [2] 1.07 | inhibition [3] -2.77% | inhibition [4] 1.44% | fluorescence ratio [5] 1.05 | mean signal [6] 243 | fold change [7, 19] 0.937 | z-score [18, 23] 1.33 | log fold change Tl+ flux [8] -0.000729 | log fold change Tl+ flux [9] -0.0068 | log fold change Tl+ flux [10] 0.0285 | log fold change Tl+ flux [11] -0.0379 | log fold change Tl+ flux [12] 0.0336 | log fold change Tl+ flux [13] -0.0182 | log fold change Tl+ flux [14] 0.0487 | log fold change Tl+ flux [15] 0.0404 | log fold change Tl+ flux [16] -0.00392 | log fold change Tl+ flux [17] -0.00592
0.907: z-score [18, 24]
9070: cell count [7, 21]
9680: cell count [7, 22]

Cc1onc(-c2ccccc2)c1C(=O)NC1C(=O)N2C1SC(C)(C)C2C(=O)O (stereo not given)
inactive: parasite load remaining [1] 62.5% | fluorescence ratio [2] 1.01 | inhibition [3] -1.36% | inhibition [4] 2.57% | fluorescence ratio [5] 1 | mean signal [6] 250 | fold change [7, 19] 0.977 and 0.865 | z-score [18, 23] 1.06 | log fold change Tl+ flux [8] -0.000886 | log fold change Tl+ flux [9] -0.0194 | log fold change Tl+ flux [10] -0.0125 | log fold change Tl+ flux [11] -0.0665 | log fold change Tl+ flux [12] 0.0114 | log fold change Tl+ flux [13] 0.00519 | log fold change Tl+ flux [14] 0.0152 | log fold change Tl+ flux [15] 0.00981 | log fold change Tl+ flux [16] -0.0329 | log fold change Tl+ flux [17] -0.0606
10800 and 8670: cell count [7, 21]
11000 and 10000: cell count [7, 22]
0.0389: z-score [18, 24]
137%: viability [1]
2.75 and 0.316: fold change [7, 20]
